Measured values: PubChem BioAssay (NCI)
This is part of a sample that, as a whole, favours compounds with a hit. Of some 79,000 tested, about 15% had one in any assay. A number with no mark means an inactive call. Calls of active or inactive are those of the source. Rule as the data show it: active = growth inhibition above about 70%; inactive = the rest.

Key:
[1] = NCI Yeast Anticancer Drug Screen. Data for the rad52 strain (AID 147);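 also: 0% = growth of vehicle-treated control cultures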; conditions: S. cerevisiae rad52 mutant growth inhibition, stronger effect = higher value
Outline: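 Read-out: growth inhibition versus vehicle-treated controls. Cells were a DNA repair-deficient yeast strain treated with compounds.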

[2] = NCI Yeast Anticancer Drug Screen. Data for the wt1 strain (AID 149);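 also: 0% = growth of vehicle-treated wt1 cultures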; conditions: S. cerevisiae wt1 strain (SPY 50644) growth inhibition, stronger effect = higher value
Outline: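 Each compound is tested on wt1 yeast and the loss of growth versus vehicle gives the inhibition value.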

[3] = NCI Yeast Anticancer Drug Screen. Data for the rad50EPP+ strain (AID 151);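 also: 0% = growth of vehicle-treated control cultures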; conditions: S. cerevisiae rad50 mutant strain, stronger effect = higher value
Outline: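 Growth inhibition read against vehicle controls in rad50EPP+ yeast, a strain altered in DNA damage repair, after compound exposure.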

[4] = NCI Yeast Anticancer Drug Screen. Data for the mgt1 strain (AID 153); conditions: S. cerevisiae mgt1 mutant growth inhibition, stronger effect = higher value
Outline: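 mgt1 yeast grown with test compound; read-out is growth inhibition versus vehicle-treated cultures.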

[5] = NCI Yeast Anticancer Drug Screen. Data for the rad50 strain (AID 155);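 also: 0% = growth of vehicle-only cultures of the same strain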; conditions: S. cerevisiae rad50 strain growth inhibition, stronger effect = higher value
Outline: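 Vehicle-treated cultures provide the reference for the growth inhibition reported for compound-exposed, repair-deficient yeast.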

[6] = NCI Yeast Anticancer Drug Screen. Data for the mec2-1 strain (AID 157); conditions: S. cerevisiae mec2-1 strain, stronger effect = higher value
Outline: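 Yeast mec2-1 mutant treated with compound. Readout: growth inhibition vs vehicle controls.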

[7] = NCI Yeast Anticancer Drug Screen. Data for the rad14 strain (AID 159);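 also: 0% = growth of vehicle-treated control cultures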; conditions: S. cerevisiae rad14 strain growth inhibition, stronger effect = higher value
Outline: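 Inhibition of growth is reported for a repair-deficient yeast mutant following compound treatment, calculated relative to cultures that received vehicle.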

[8] = NCI Yeast Anticancer Drug Screen. Data for the sgs1 mgt1 strain (AID 161);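 also: 0% = growth of cultures given vehicle only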; conditions: S. cerevisiae sgs1 mgt1 strain, stronger effect = higher value
Outline: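 Read-out: growth inhibition vs vehicle controls. Cells: mutant yeast strain deficient in DNA damage repair.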

[9] = NCI Yeast Anticancer Drug Screen. Data for the CLN2oe strain (AID 163);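 also: 0% = growth of vehicle-only control cultures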; conditions: S. cerevisiae CLN2oe strain, stronger effect = higher value
Outline: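 Read-out: yeast growth inhibition, expressed relative to vehicle-only controls. The strain bears an engineered cell-cycle alteration.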

[10] = NCI Yeast Anticancer Drug Screen. Data for the cln2 rad14 strain (AID 165);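 also: 0% = growth equal to vehicle treated cultures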; conditions: S. cerevisiae cln2 rad14 strain, stronger effect = higher value
Outline: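 cln2 rad14 yeast strain; compound exposure; growth inhibition read vs vehicle controls.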

[11] = NCI Yeast Anticancer Drug Screen. Data for the bub3 strain (AID 167); conditions: S. cerevisiae bub3 mutant strain, stronger effect = higher value
Outline: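 Mutant yeast screening strain plus compound; vehicle-treated cultures serve as the 0% inhibition reference.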

[12] = NCI Yeast Anticancer Drug Screen. Data for the wt2 strain (AID 169); conditions: S. cerevisiae wt2 strain growth inhibition, stronger effect = higher value
Outline: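 Read-out: growth inhibition versus vehicle-treated control cultures after compound exposure of the yeast strain.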

[13] = NCI Yeast Anticancer Drug Screen. Data for the mlh1 strain (AID 171);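 also: 0% = growth of vehicle-treated control cultures of the same strain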; conditions: S. cerevisiae mlh1 strain growth inhibition, stronger effect = higher value
Outline: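 Read-out: growth inhibition versus vehicle controls. Strain: engineered yeast with a defined DNA repair or cell cycle defect, compound-treated.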

[14] = NCI Yeast Anticancer Drug Screen. Data for the sgs1 strain (AID 173);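 also: 0% = growth of vehicle-only control cultures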; conditions: S. cerevisiae sgs1 mutant, stronger effect = higher value
Outline: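 Read-out: yeast growth inhibition relative to vehicle controls, following compound exposure of a strain with a defined DNA repair/cell cycle alteration.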

[15] = NCI Yeast Anticancer Drug Screen. Data for the mlh1 rad18 strain (AID 175); conditions: S. cerevisiae mlh1 rad18 strain growth inhibition, stronger effect = higher value
Outline: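 Yeast w/ defined DNA-repair lesions; compound exposure; growth vs vehicle controls → % inhibition.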

[16] = NCI Yeast Anticancer Drug Screen. Data for the rad18 strain (AID 177); conditions: S. cerevisiae rad18 mutant growth inhibition, stronger effect = higher value
Outline: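 Readout: growth inhibition vs vehicle controls. Cells: genetically altered yeast strain, DNA repair defect.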

[17] = at 5.0 µM (retest, dose inferred, filed as 0.5)
[18] = at 50.0 µM (retest, dose inferred, filed as 5.0)

Structure (SMILES): O=NC1c2cccc3cccc(c23)C1N=O (stereo not drawn)
- growth inhibition ([1]; at 1.2 µM): 14%
- growth inhibition ([1]; at 3.7 µM): 33%
- growth inhibition ([1]; at 11.0 µM): 75% (active)
- growth inhibition ([1]; at 33.0 µM): 90% (active)
- growth inhibition ([1]; at 100.0 µM): 94% (active)
- growth inhibition ([2]; at 1.2 µM): 3%
- growth inhibition ([2]; at 3.7 µM): 3%
- growth inhibition ([2]; at 11.0 µM): 20%
- growth inhibition ([2]; at 33.0 µM): 38%
- growth inhibition ([2]; at 100.0 µM): 69%
- growth inhibition ([3]; at 1.2 µM): 11%
- growth inhibition ([3]; at 3.7 µM): 41%
- growth inhibition ([3]; at 11.0 µM): 81% (active)
- growth inhibition ([3]; at 33.0 µM): 92% (active)
- growth inhibition ([3]; at 100.0 µM): 93% (active)
- growth inhibition ([4]; at 1.2 µM): 4%
- growth inhibition ([4]; at 3.7 µM): 12%
- growth inhibition ([4]; at 11.0 µM): 47%
- growth inhibition ([4]; at 33.0 µM): 86% (active)
- growth inhibition ([4]; at 100.0 µM): 94% (active)
- growth inhibition ([5]; at 1.2 µM): 19%
- growth inhibition ([5]; at 3.7 µM): 49%
- growth inhibition [5, 17]: 17%
- growth inhibition ([5]; at 11.0 µM): 84% (active)
- growth inhibition ([5]; at 33.0 µM): 93% (active)
- growth inhibition [5, 18]: 96% (active)
- growth inhibition ([5]; at 50.0 µM): 97% (active)
- growth inhibition ([5]; at 100.0 µM): 94% (active)
- growth inhibition ([6]; at 1.2 µM): -2%
- growth inhibition ([6]; at 3.7 µM): 0%
- growth inhibition [6, 17]: 13%
- growth inhibition ([6]; at 11.0 µM): -1%
- growth inhibition ([6]; at 33.0 µM): 31%
- growth inhibition [6, 18]: 94% (active)
- growth inhibition ([6]; at 50.0 µM): 94.3% (active)
- growth inhibition ([6]; at 100.0 µM): 45%
- growth inhibition ([7]; at 1.2 µM): 4%
- growth inhibition ([7]; at 3.7 µM): 25%
- growth inhibition ([7]; at 11.0 µM): 40%
- growth inhibition ([7]; at 33.0 µM): 92% (active)
- growth inhibition ([7]; at 100.0 µM): 97% (active)
- growth inhibition [8, 17]: 30%
- growth inhibition [8, 18]: 97% (active)
- growth inhibition ([8]; at 50.0 µM): 97.3% (active)
- growth inhibition ([9]; at 1.2 µM): 4%
- growth inhibition ([9]; at 3.7 µM): 8%
- growth inhibition ([9]; at 11.0 µM): 24%
- growth inhibition ([9]; at 33.0 µM): 43%
- growth inhibition ([9]; at 100.0 µM): 54%
- growth inhibition [10, 17]: 6%
- growth inhibition [10, 18]: 92% (active)
- growth inhibition ([10]; at 50.0 µM): 80.5% (active)
- growth inhibition ([11]; at 1.2 µM): -10%
- growth inhibition ([11]; at 3.7 µM): -20%
- growth inhibition [11, 17]: -3%
- growth inhibition ([11]; at 11.0 µM): 16%
- growth inhibition ([11]; at 33.0 µM): 27%
- growth inhibition [11, 18]: 95% (active)
- growth inhibition ([11]; at 50.0 µM): 89% (active)
- growth inhibition ([11]; at 100.0 µM): 44%
- growth inhibition ([12]; at 1.2 µM): 2%
- growth inhibition ([12]; at 3.7 µM): 9%
- growth inhibition ([12]; at 11.0 µM): 36%
- growth inhibition ([12]; at 33.0 µM): 77% (active)
- growth inhibition ([12]; at 100.0 µM): 94% (active)
- growth inhibition ([13]; at 1.2 µM): 2%
- growth inhibition ([13]; at 3.7 µM): 13%
- growth inhibition ([13]; at 11.0 µM): 40%
- growth inhibition ([13]; at 33.0 µM): 88% (active)
- growth inhibition ([13]; at 100.0 µM): 94% (active)
- growth inhibition ([14]; at 1.2 µM): 7%
- growth inhibition ([14]; at 3.7 µM): 23%
- growth inhibition ([14]; at 11.0 µM): 58%
- growth inhibition ([14]; at 33.0 µM): 89% (active)
- growth inhibition ([14]; at 100.0 µM): 95% (active)
- growth inhibition [15, 17]: 48%
- growth inhibition [15, 18]: 98% (active)
- growth inhibition ([15]; at 50.0 µM): 97.3% (active)
- growth inhibition ([16]; at 1.2 µM): 22%
- growth inhibition ([16]; at 3.7 µM): 70% (active)
- growth inhibition ([16]; at 11.0 µM): 94% (active)
- growth inhibition ([16]; at 33.0 µM): 95% (active)
- growth inhibition ([16]; at 100.0 µM): 95% (active)
